# The supplement of paper PMC4466140
# B1: unnamed (peptide)
# chain: LLGRKRPVMERVVDI
# B2: unnamed (peptide)
# chain: NRARYLPQNPDIIAG
# Key:
# Test in all cases: SPOT peptide array binding signal intensity (averaged, normalized) (arbitrary units (background-subtracted, floor 0; scale differs between SH3 domains)); higher = stronger binding of the SH3 domain to the peptide
# [1] = target: AgAbp1
# Outline: (§1)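 Binding signal refers to normalized, background-subtracted spot intensity averaged over replicates, expressed in arbitrary units that differ between domains. GST-fused SH3 domains from four yeast species were incubated at 10 μg/ml overnight at 4°C on cellulose membranes of synthetic 15-mer peptides with cysteines replaced by serines. Bound protein was detected with anti-GST antibody, an HRP anti-mouse secondary and luminol, and quantified with Genespotter.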
# [2] = target: AgBbc1
# Outline: as §1
# [3] = target: AgBem1-D1
# Outline: as §1
# [4] = target: AgBzz1-D1
# Outline: as §1
# [5] = target: AgBzz1-D2
# Outline: as §1
# [6] = target: AgCyk3
# Outline: as §1
# [7] = target: AgFus1
# Outline: as §1
# [8] = target: AgHof1
# Outline: as §1
# [9] = target: AgHse1
# Outline: as §1
# [10] = target: AgLsb1
# Outline: as §1
# [11] = target: AgLsb4
# Outline: as §1
# [12] = target: AgMyo5
# Outline: as §1
# [13] = target: AgNbp2
# Outline: as §1
# [14] = target: AgRvs167
# Outline: as §1
# [15] = target: AgSho1
# Outline: as §1
# [16] = target: AgSla1-D1-D2
# Outline: as §1
# [17] = target: AgSla1-D3
# Outline: as §1
# [18] = target: CaAbp1-D1
# Outline: as §1
# [19] = target: CaAbp1-D2
# Outline: as §1
# [20] = target: CaBbc1
# Outline: as §1
# [21] = target: CaBem1-D1
# Outline: as §1
# [22] = target: CaBzz1-D1
# Outline: as §1
# [23] = target: CaBzz1-D2
# Outline: as §1
# [24] = target: CaCyk3
# Outline: as §1
# [25] = target: CaFus1
# Outline: as §1
# [26] = target: CaHof1
# Outline: as §1
# [27] = target: CaHse1
# Outline: as §1
# [28] = target: CaLsb1
# Outline: as §1
# [29] = target: CaLsb4
# Outline: as §1
# [30] = target: CaMyo5
# Outline: as §1
# [31] = target: CaNbp2
# Outline: as §1
# [32] = target: CaRvs167
# Outline: as §1
# [33] = target: CaRvs167-3
# Outline: as §1
# [34] = target: CaSho1
# Outline: as §1
# [35] = target: CaSla1-D1-D2
# Outline: as §1
# [36] = target: CaSla1-D3
# Outline: as §1
# [37] = target: ScAbp1
# Outline: as §1
# [38] = target: ScBbc1
# Outline: as §1
# [39] = target: ScBem1-D1
# Outline: as §1
# [40] = target: ScBzz1-D1
# Outline: as §1
# [41] = target: ScBzz1-D2
# Outline: as §1
# [42] = target: ScCyk3
# Outline: as §1
# [43] = target: ScFus1
# Outline: as §1
# [44] = target: ScHof1
# Outline: as §1
# [45] = target: ScHse1
# Outline: as §1
# [46] = target: ScLsb1
# Outline: as §1
# [47] = target: ScLsb2
# Outline: as §1
# [48] = target: ScLsb3
# Outline: as §1
# [49] = target: ScLsb4
# Outline: as §1
# [50] = target: ScMyo3
# Outline: as §1
# [51] = target: ScMyo5
# Outline: as §1
# [52] = target: ScNbp2
# Outline: as §1
# [53] = target: ScPex13
# Outline: as §1
# [54] = target: ScRvs167
# Outline: as §1
# [55] = target: ScSho1
# Outline: as §1
# [56] = target: ScSla1-D1-D2
# Outline: as §1
# [57] = target: ScSla1-D3
# Outline: as §1
# [58] = target: SpAbp1-D1
# Outline: as §1
# [59] = target: SpBbc1
# Outline: as §1
# [60] = target: SpBzz1-D1
# Outline: as §1
# [61] = target: SpBzz1-D2
# Outline: as §1
# [62] = target: SpCyk3
# Outline: as §1
# [63] = target: SpHof1
# Outline: as §1
# [64] = target: SpHof1-2
# Outline: as §1
# [65] = target: SpHof1-3
# Outline: as §1
# [66] = target: SpHse1
# Outline: as §1
# [67] = target: SpLsb1
# Outline: as §1
# [68] = target: SpLsb4
# Outline: as §1
# [69] = target: SpMyo1
# Outline: as §1
# [70] = target: SpNbp2
# Outline: as §1
# [71] = target: SpPex13
# Outline: as §1
# [72] = target: SpRvs167
# Outline: as §1
# [73] = target: SpSla1-D1-D2
# Outline: as §1
# [74] = target: SpSla1-D3
# Outline: as §1
binder,measurement,setting,value
B1,SPOT peptide array binding signal intensity,[1],≤ 0
same,SPOT peptide array binding signal intensity,[2],27
same,SPOT peptide array binding signal intensity,[3],41
same,SPOT peptide array binding signal intensity,[4],47
same,SPOT peptide array binding signal intensity,[5],35
same,SPOT peptide array binding signal intensity,[6],1
same,SPOT peptide array binding signal intensity,[7],142
same,SPOT peptide array binding signal intensity,[8],2.5
same,SPOT peptide array binding signal intensity,[9],586
same,SPOT peptide array binding signal intensity,[10],0.25
same,SPOT peptide array binding signal intensity,[11],65.5
same,SPOT peptide array binding signal intensity,[12],3.5
same,SPOT peptide array binding signal intensity,[13],144
same,SPOT peptide array binding signal intensity,[14],3.67
same,SPOT peptide array binding signal intensity,[15],76.5
same,SPOT peptide array binding signal intensity,[16],18
same,SPOT peptide array binding signal intensity,[17],0.5
same,SPOT peptide array binding signal intensity,[18],21
same,SPOT peptide array binding signal intensity,[19],51
same,SPOT peptide array binding signal intensity,[20],99.5
same,SPOT peptide array binding signal intensity,[21],60.5
same,SPOT peptide array binding signal intensity,[22],236
same,SPOT peptide array binding signal intensity,[23],63.5
same,SPOT peptide array binding signal intensity,[24],46
same,SPOT peptide array binding signal intensity,[25],398
same,SPOT peptide array binding signal intensity,[26],0.5
same,SPOT peptide array binding signal intensity,[27],54
same,SPOT peptide array binding signal intensity,[28],≤ 0
same,SPOT peptide array binding signal intensity,[29],163
same,SPOT peptide array binding signal intensity,[30],10.8
same,SPOT peptide array binding signal intensity,[31],595
same,SPOT peptide array binding signal intensity,[32],14.8
same,SPOT peptide array binding signal intensity,[33],1.75
same,SPOT peptide array binding signal intensity,[34],374
same,SPOT peptide array binding signal intensity,[35],154
same,SPOT peptide array binding signal intensity,[36],150
same,SPOT peptide array binding signal intensity,[37],33
same,SPOT peptide array binding signal intensity,[38],5.5
same,SPOT peptide array binding signal intensity,[39],3
same,SPOT peptide array binding signal intensity,[40],29.5
same,SPOT peptide array binding signal intensity,[41],24.5
same,SPOT peptide array binding signal intensity,[42],31.5
same,SPOT peptide array binding signal intensity,[43],163
same,SPOT peptide array binding signal intensity,[44],1
same,SPOT peptide array binding signal intensity,[45],552
same,SPOT peptide array binding signal intensity,[46],13.2
same,SPOT peptide array binding signal intensity,[47],≤ 0
same,SPOT peptide array binding signal intensity,[48],140
same,SPOT peptide array binding signal intensity,[49],27.5
same,SPOT peptide array binding signal intensity,[50],4
same,SPOT peptide array binding signal intensity,[51],1.5
same,SPOT peptide array binding signal intensity,[52],254
same,SPOT peptide array binding signal intensity,[53],53.5
same,SPOT peptide array binding signal intensity,[54],7.67
same,SPOT peptide array binding signal intensity,[55],412
same,SPOT peptide array binding signal intensity,[56],158
same,SPOT peptide array binding signal intensity,[57],78.5
same,SPOT peptide array binding signal intensity,[58],≤ 0
same,SPOT peptide array binding signal intensity,[59],5.5
same,SPOT peptide array binding signal intensity,[60],158
B2,SPOT peptide array binding signal intensity,[31],59
same,SPOT peptide array binding signal intensity,[32],4.17
same,SPOT peptide array binding signal intensity,[33],1.75
same,SPOT peptide array binding signal intensity,[34],17.5
same,SPOT peptide array binding signal intensity,[35],≤ 0
same,SPOT peptide array binding signal intensity,[36],≤ 0
same,SPOT peptide array binding signal intensity,[37],7.5
same,SPOT peptide array binding signal intensity,[38],≤ 0
same,SPOT peptide array binding signal intensity,[39],7
same,SPOT peptide array binding signal intensity,[40],7
same,SPOT peptide array binding signal intensity,[41],≤ 0
same,SPOT peptide array binding signal intensity,[42],3
same,SPOT peptide array binding signal intensity,[43],≤ 0
same,SPOT peptide array binding signal intensity,[44],1.5
same,SPOT peptide array binding signal intensity,[45],647
same,SPOT peptide array binding signal intensity,[46],1.5
same,SPOT peptide array binding signal intensity,[47],≤ 0
same,SPOT peptide array binding signal intensity,[48],58
same,SPOT peptide array binding signal intensity,[49],≤ 0
same,SPOT peptide array binding signal intensity,[50],≤ 0
same,SPOT peptide array binding signal intensity,[51],9.25
same,SPOT peptide array binding signal intensity,[52],≤ 0
same,SPOT peptide array binding signal intensity,[53],2.75
same,SPOT peptide array binding signal intensity,[54],5.83
same,SPOT peptide array binding signal intensity,[55],87.5
same,SPOT peptide array binding signal intensity,[56],≤ 0
same,SPOT peptide array binding signal intensity,[57],≤ 0
same,SPOT peptide array binding signal intensity,[58],≤ 0
same,SPOT peptide array binding signal intensity,[59],≤ 0
same,SPOT peptide array binding signal intensity,[60],31.5
same,SPOT peptide array binding signal intensity,[61],0.75
same,SPOT peptide array binding signal intensity,[62],≤ 0
same,SPOT peptide array binding signal intensity,[63],32.8
same,SPOT peptide array binding signal intensity,[64],13
same,SPOT peptide array binding signal intensity,[65],251
same,SPOT peptide array binding signal intensity,[66],204
same,SPOT peptide array binding signal intensity,[67],2
same,SPOT peptide array binding signal intensity,[68],38
same,SPOT peptide array binding signal intensity,[69],7
same,SPOT peptide array binding signal intensity,[70],3
same,SPOT peptide array binding signal intensity,[71],1
same,SPOT peptide array binding signal intensity,[72],5.67
same,SPOT peptide array binding signal intensity,[73],≤ 0
same,SPOT peptide array binding signal intensity,[74],≤ 0
